Drawing on paper PMC7819943, “Rice protein-binding microarrays: a tool to detect cis-acting elements near promoter regions in rice”, this text covers binding signal for 42 sequences.

Whole data set: some 68,000 sequences, median “fluorescence intensity (a.u.)” near 9,100, cut for the highest 2% near 16,000. For the sample, the highest values were picked, then their nearest neighbours and some sequences at random.

OsWRKY34, sequence (Q0JBA9 entry or part of it): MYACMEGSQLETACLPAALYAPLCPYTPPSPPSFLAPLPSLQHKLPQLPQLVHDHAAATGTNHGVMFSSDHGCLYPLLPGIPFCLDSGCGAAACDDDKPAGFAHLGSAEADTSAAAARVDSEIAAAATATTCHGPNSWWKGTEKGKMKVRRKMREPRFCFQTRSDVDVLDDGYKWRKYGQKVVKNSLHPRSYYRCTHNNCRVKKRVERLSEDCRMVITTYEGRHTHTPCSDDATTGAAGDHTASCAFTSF

This experiment deals with OsWRKY34 (Oryza sativa, UniProt Q0JBA9 1-250). The experiment in a line: protein-binding microarray (RPBM); PBS, 2% BSA, 51.3 ng/ul salmon testes DNA, 50 uM zinc acetate, 200 nM TF, 25 C, 1 h; high values mean tight binding. The settings on record: protein: recombinant; tags: N-terminal polyhistidine and DsRed monomer fusion (pET32a); label: CyDye5-dUTP incorporated in the synthesized complementary strand; 3' TTTTT single-stranded linker to array surface; dsDNA, one strand shown. In short, it runs like this:
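The binding signal is fluorescence intensity per array feature (arbitrary units). Readings came from an Axon 4000B scanner after a washed, 2% BSA-blocked, double-stranded custom Agilent array had been incubated for 1 h at 25 °C with 200 nM protein and 50 µM zinc acetate. The protein was a Ni–NTA-purified transcription factor fused N-terminally to polyhistidine and DsRed, expressed in E. coli BL21-CodonPlus.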
Turning to “CTTCTGCTCTCTAGCTAGCCTTCTTCCTATTGGAAGCTTCCGGAGTCACCTAGTGCAG”, the binding signal was 9230 fluorescence intensity (a.u.). Under “TTTTCTATACTGTATTTTGTGTCATTTTCAATCATTGATTCGGAGTCACCTAGTGCAG” stands 14400 fluorescence intensity (a.u.); under “TTTTTTTCAATTCGTTTTTTTTTCATTTTTCATCGTCTTTCGGAGTCACCTAGTGCAG”, 8400 fluorescence intensity (a.u.); under “TCCGGTTGTTTGCCGTGGCACTTCCTTTCTCCCTATTGGCCGGAGTCACCTAGTGCAG”, 8260 fluorescence intensity (a.u.).

On to “ATGTGGTTTGGTGAGCGCCGCTGTGCCCACCTAACCCACACGGAGTCACCTAGTGCAG”, for which the binding signal is 27300 fluorescence intensity (a.u.).

Turning to “TGCCAGCACAAATCTCGAAGCACATCCAATGATCCAAGACCGGAGTCACCTAGTGCAG”, the binding signal is 9540 fluorescence intensity (a.u.). For “GGTGGGGTTGGCAGCTTTCGTGCTTGGTCAACCGGGCATGCGGAGTCACCTAGTGCAG” the value was 8520 fluorescence intensity (a.u.); for “AACTTTACAATTTTTTTATGTCATCCATGTCACATGTTTTCGGAGTCACCTAGTGCAG”, 9030 fluorescence intensity (a.u.); for “CGCCGCCTTTGCCACTATCGCTCCCTCCTCCAGCCGGATCCGGAGTCACCTAGTGCAG”, 10600 fluorescence intensity (a.u.). For “TCTTTTTTCTCTTCTTCTTCTCCTCCATTCCATTCCATTTCGGAGTCACCTAGTGCAG” the value was 8930 fluorescence intensity (a.u.); for “CTCTCCTCTCTTCTCGAGCGCGGCGGCGGTGGTGGGGAGGCGGAGTCACCTAGTGCAG”, 14300 fluorescence intensity (a.u.). Under “AACGATTTCTTCAGCATTTTCCATCCCCGCGGCTTCTTCTCGGAGTCACCTAGTGCAG” stands 8230 fluorescence intensity (a.u.); under “TGTTTATTTTTTTCGTTAAATTTGATTGTTTCCATTTGCACGGAGTCACCTAGTGCAG”, 9770 fluorescence intensity (a.u.).

Turning to “AAGAAGGGGAAGGGAGTTTCTATGGTTCTTGCTGGTGCCGCGGAGTCACCTAGTGCAG”, the binding signal was 8750 fluorescence intensity (a.u.). Under “AAATATTTGACCGTTCGTTTATTATTTTTATTTTTTTTACCGGAGTCACCTAGTGCAG” stands 12200 fluorescence intensity (a.u.). Turning to “AAATTAAATTTAAAAATTTAAATTTTGACTTTTTCTTGACCGGAGTCACCTAGTGCAG”, the binding signal was 8250 fluorescence intensity (a.u.). As to “ACCGAATCCGAATCCCGCGTTTCTTTGTTGCGCGCGCGACCGGAGTCACCTAGTGCAG”, the binding signal is 10100 fluorescence intensity (a.u.).

Turning to “ACCGTGTCGAGCTATGTCTCCTCATCCTCGCTATGTTTCACGGAGTCACCTAGTGCAG”, the binding signal was 14800 fluorescence intensity (a.u.). For “AGATATACCGTTGTTGCATTTCACCTTAAAATATTTCCAACGGAGTCACCTAGTGCAG” the value was 8550 fluorescence intensity (a.u.); for “ATACATATTTTTTTCTCTATTTCTGCCCAACATGTTTTTCCGGAGTCACCTAGTGCAG”, 8950 fluorescence intensity (a.u.); for “TATTTTTGGGTTGGGTTTGGGTTGGGTTGGGTCGAGTTGGCGGAGTCACCTAGTGCAG”, 26100 fluorescence intensity (a.u.).

On to “CTGGGATTTGGTGGAGCTCCTGCGGTGGGGTGCCAGTGATCGGAGTCACCTAGTGCAG”, for which the binding signal is 12200 fluorescence intensity (a.u.).

“AAGGACCCGTTCTATCTGGTTTTGCGGTTGAAGGATAGAACGGAGTCACCTAGTGCAG”: the binding signal is 28000 fluorescence intensity (a.u.). For “GATGTTGTTTCCTTTCTTTGGTGGTTTGGTTTGGTTGGGTCGGAGTCACCTAGTGCAG” the value was 29300 fluorescence intensity (a.u.); for “TAGCTTTGGAGGAGGAGGAGGAGGAGGGGCGCGAGCCATGCGGAGTCACCTAGTGCAG”, 10800 fluorescence intensity (a.u.).

“CGTGGCCCATCTCCAATTCTCCAGTTGCTTCCTTTTCGTTCGGAGTCACCTAGTGCAG”: the binding signal was 12600 fluorescence intensity (a.u.). For “CCCGCGGCGGCGGGGTGGAGGCGACGGCGGTGGTGGTGGGCGGAGTCACCTAGTGCAG” the value was 8590 fluorescence intensity (a.u.). Under “GGCGGCGGAGGAGGAGGAGGCGCGAGGGGAGGCGAGCATGCGGAGTCACCTAGTGCAG” stands 8150 fluorescence intensity (a.u.); under “TATTGGGTGCTTTTGTCCTCAGGTGTGGTATATAGGTACCCGGAGTCACCTAGTGCAG”, 8060 fluorescence intensity (a.u.). In the case of “ACTTTGTAGCCCAATAACCACTATTTGATTCAACAGGTTTCGGAGTCACCTAGTGCAG”, the binding signal is 9900 fluorescence intensity (a.u.).

For the sequence “GCCGTTGACTTTTTAACACATGTTTGACCATTCGTCTTATCGGAGTCACCTAGTGCAG”, the binding signal is 60200 fluorescence intensity (a.u.). For “ACCGTTGATTTTTTTAAACATGTTTGACCGTTCGTCTTATCGGAGTCACCTAGTGCAG” the value was 17100 fluorescence intensity (a.u.); for “GACTTTTTAACACATGTTTGACCGTTCGTCTTATTCAAAACGGAGTCACCTAGTGCAG”, 10900 fluorescence intensity (a.u.). For “ACTGTTCGTCTTATTTAAAATTTTTTAAATATTATTTATACGGAGTCACCTAGTGCAG” the value was 12300 fluorescence intensity (a.u.). Turning to “TTTTAACATTTTTCTTGCACTGTTTGACCATTCGTCTTATCGGAGTCACCTAGTGCAG”, the binding signal was 10400 fluorescence intensity (a.u.).

On to “GCCGTTGACTTTTTTAAACATGTTTGACCGTTCGTCTTATCGGAGTCACCTAGTGCAG”, for which the binding signal is 45200 fluorescence intensity (a.u.). Turning to “TTTTAAACATGTTTGACCGTTCGTCTTATTCAAAAAATTTCGGAGTCACCTAGTGCAG”, the binding signal was 8310 fluorescence intensity (a.u.). For “TGCCGTTGATTTTTTTTTAAACATGTTTGACCGTTCGTCTCGGAGTCACCTAGTGCAG” the value was 14900 fluorescence intensity (a.u.); for “ACTTTTTTAAACATGTTTGGCCGTTCGTCTTATTCAAAAACGGAGTCACCTAGTGCAG”, 9620 fluorescence intensity (a.u.); for “CGTTGACTTTTTTAAATATATTTAGCAGTTCGTCTTATTACGGAGTCACCTAGTGCAG”, 16500 fluorescence intensity (a.u.). For the sequence “CTTTTTTAAACATGTTTGACCGTTCGTCTTATTTAAAAAACGGAGTCACCTAGTGCAG”, the binding signal is 9350 fluorescence intensity (a.u.).

For the sequence “ACTTATATTTTTTTAACGTTTGATTGTTCGTCTTATTAAACGGAGTCACCTAGTGCAG”, the binding signal is 9470 fluorescence intensity (a.u.).
